Among the data in PubChem BioAssay are activity values, retold here.

In assay [1] the target is Tumor necrosis factor receptor superfamily member 10B (Homo sapiens) (UniProt O14763). Description: caspase-8 TRAIL sensitization, hit retest, confirmation, cell-based, NB7+caspase-8, with/without TRAIL, luminescence panel (AID 651596). As to conditions: NB7 neuroblastoma + caspase-8, TRAIL sensitization, luminescence viability, with TRAIL, mean of runs, at 10 µM, stronger effect = higher value; in the data active = activity above about 50%; inactive = the rest.
Sequence of Tumor necrosis factor receptor superfamily member 10B (Homo sapiens) (O14763 whole entry, looked up): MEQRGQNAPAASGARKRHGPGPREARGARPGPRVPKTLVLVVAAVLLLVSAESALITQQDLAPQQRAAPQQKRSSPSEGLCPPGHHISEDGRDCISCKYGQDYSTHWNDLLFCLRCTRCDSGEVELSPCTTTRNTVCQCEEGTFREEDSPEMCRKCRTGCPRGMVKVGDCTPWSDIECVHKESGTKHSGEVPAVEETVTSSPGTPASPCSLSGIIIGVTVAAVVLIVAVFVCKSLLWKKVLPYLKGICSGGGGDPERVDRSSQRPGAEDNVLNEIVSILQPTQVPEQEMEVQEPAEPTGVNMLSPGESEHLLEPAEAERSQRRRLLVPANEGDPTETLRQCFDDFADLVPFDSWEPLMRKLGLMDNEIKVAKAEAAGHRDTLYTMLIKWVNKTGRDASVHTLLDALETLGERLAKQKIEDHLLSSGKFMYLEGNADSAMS

Test in assay [2]: as above
The note with it: NB7 neuroblastoma + caspase-8, without TRAIL, luminescence viability, without TRAIL, mean of runs, at 10 µM.

`FC(F)(F)c1cc(CCN2CCNC[C@@H]2CC2CCCCC2)cc(C(F)(F)F)c1`: the figures for the activity in assay [1] and in assay [2] were 35.1% and 84.2%, respectively.
Consider `Fc1ccc(/C=N/Nc2nc(-c3cccnc3)nc3ccccc23)cc1`, for which the activity in assay [1] turned out to be 50.8%; in assay [2] it was 19.2%.
Consider `CC1(C)N=C(N)N=C(N)N1c1ccc(OCC(=O)N2CCOCC2)cc1`, for which the activity in assay [1] stood at 62.7%; in assay [2], 87.2%.
The matching figures for `COc1ccc(NC(=O)N2CCc3ccccc32)cc1`: 64.4% and 64%.
The matching figures for `Cc1ccccc1/C=C/c1nc2ccccc2c(=O)[nH]1`: 56.1% and 58.7%.
Consider `CN(C)CCCN(C(=O)/C=C/c1cccs1)c1nc2c(F)cccc2s1`, for which the values for the activity in assay [1] and in assay [2] were 56.7% and 93%, respectively.
As for `O=C(C#Cc1ccccc1)c1ccccc1`, the values for the activity in assay [1] and in assay [2] were 54% and 96.6%, respectively.
The matching figures for `O=C(/C(=C/c1ccc(Cl)cc1)c1nc2ccccc2[nH]1)c1ccccc1`: 84.1% and 85.1%.
As to `Cc1nc2sc(-c3ccccc3)cc2c(=O)[nH]1`, the activity in assay [1] was determined as 74.1%; in assay [2] it was 73.8%.
The matching figures for `Cc1cc(C(=O)Nc2sc3c(c2C#N)CCC(C)C3)no1` (stereo not given): 58.6% and 52.6%.
The matching figures for `CSc1nc2ccc(NC(=O)c3ccccn3)cc2s1`: 83.2% and 80%.
Regarding `O=C(Nc1ccc(-c2nc3ccccc3[nH]2)cc1)C1CCCO1` (stereo not given), the activity is 79.5% in assay [1] and 71% in assay [2].
The matching figures for `O=[N+]([O-])c1ccc(N2CCN(Cc3ccccc3)CC2)c2c1no[n+]2[O-]`: 99.2% and 99.1%.
As to `CC1CCC(C(C)C)C(OC(=O)Cn2c(-c3ccccc3)[n+](C)c3ccccc32)C1` (stereo not given), the activity in assay [1] was found to be 70.2%; in assay [2], 61.2%.
With `Nc1c2c(nc3sc4c(c13)CCCCC4)CCCCC2`, the activity in assay [1] turned out to be 48.1%; in assay [2], 47.8%.
The matching figures for `C/C(=N\NC(=O)c1ccccc1F)c1cccc(NC(=O)c2ccc(C)cc2)c1`: 59.8% and 71.5%.
The corresponding values for `Cc1ccc(-c2cc(C(=O)N/N=C/c3cccnc3)c3ccccc3n2)cc1C` are 43.9% and 35%.
The matching figures for `COc1ccc(C(=O)Nc2ccc3[nH]ccc3c2)cc1`: 95.1% and 95.3%.
As for `CC(C)(C)c1ccc(NC(=O)c2ccsc2)cc1`, the activity in assay [1] was 73.7%; in assay [2], 71.9%.
The matching figures for `CC(=O)c1sc(NC(=O)c2cc(=O)c3ccccc3o2)nc1C`: 51.1% and 50.8%.
The corresponding values for `N#Cc1c(/N=C/c2cccs2)sc2c1CCCCC2` are 65.7% and 35.4%.
The matching figures for `CCS(=O)(=O)c1ncc(Cl)c(C(=O)Nc2ccc(S(=O)(=O)N3CCC(C)CC3)cc2)n1`: 95.2% and 98.8%.
As for `COc1ccc(Oc2c(Cl)cnn(-c3ccc(Cl)c(Cl)c3)c2=O)cc1`, the activity in assay [1] came to 98.5%; in assay [2] it was 99.1%.
The matching figures for `COc1cc(OC)cc(C(=O)Nc2nc3ccccc3[nH]2)c1`: 55% and 56.8%.
The matching figures for `COCCOCCn1c(/C=C/c2ccccc2)nc2ccccc21`: 65.4% and 77.1%.
The corresponding values for `Cc1cccc(NC(=O)c2ccc3c(c2)OCCO3)c1` are 85% and 83.5%.
In the case of `Cc1cc(C(=O)COC(=O)c2n[nH]c3ccccc23)c(C)n1C`, the activity came out at 62.2% in assay [1] and 55.9% in assay [2].
For the molecule `Cc1ccc(C2=NS(=O)(=O)N(C)C(C(=O)NCc3cccs3)=C2)cc1`, the activity came to 5.95% in assay [1] and 0.8% in assay [2].
As to `O=c1c2ccccc2oc2ccc(C#CC3(O)CCCCC3)cc12`, the activity in assay [1] was 86.2%; in assay [2], 84.8%.
Turning to `CC(C)Cc1nc2oc3c(Cl)ncnc3c2c2c1CCC2`, the activity in assay [1] came out at 95.9%; in assay [2] it was 96.4%.
`C=CCNC(=O)c1ccc2c3n(nc2c1)-c1ccccc1CO3`: the values for the activity in assay [1] and in assay [2] were 89.8% and 90.5%, respectively.
The matching figures for `COc1ccc(CSc2nc3ccccc3[nH]2)cc1`: 70.8% and 83.3%.
The matching figures for `O=C1C(=Cc2ccccc2Cl)CCc2ccccc21`: 62.3% and 51.9%.
The corresponding values for `O=C(N/N=C/c1ccc2ncccc2c1)c1ccco1` are 75.7% and 70.7%.
For `CCCCN(C)C(=O)c1ccc(Nc2nc(C(N)Cc3ccc(C(F)(F)F)cc3)cs2)nc1` (stereo not given), the results for the activity in assay [1] and in assay [2] were 56.9% and 90.2%, respectively.
In the case of `CCOc1ccc2nc(NC(=O)c3ccc(C)o3)sc2c1`, the activity worked out at 61.1% in assay [1] and 52.9% in assay [2].
The matching figures for `OC(c1ccccc1)(c1ccccc1)C1CCN(CCCOc2ccc3c(c2)CCCC3)CC1`: 38% and 48.9%.
Regarding `CCN(CC)S(=O)(=O)c1cc(C(=O)OCC(=O)Nc2ccc(-c3nc4ccc(C)cc4s3)cc2)ccc1F`, the activity in assay [1] amounted to 73.7%; in assay [2] it was 74.2%.
As for `O=C(Nc1nc2ccccc2n1CCN1CCCCC1)C1CCCCC1`, the activity is 56.6% in assay [1] and 54.1% in assay [2].
Turning to `Cc1nc(NC(=S)NC(=O)c2ccccc2)sc1C`, the activity in assay [1] was 57.1%; in assay [2] it was 57%.
The matching figures for `CSc1nnc(NC(=O)c2nc(S(=O)(=O)Cc3ccccc3)ncc2Cl)s1`: 83.6% and 77.9%.
For the molecule `Cc1ccc(C(C)C)c(OCC(=O)Nc2ccc3c(c2)nc(CCN2CCCCC2)n3C)c1`, the activity in assay [1] was determined as 7.92%; in assay [2], 39.4%.
For `Cc1c(C(=O)Nc2cccc([N+](=O)[O-])c2)csc1-c1ccccc1`, the results for the activity in assay [1] and in assay [2] were 56.5% and 48.1%, respectively.
Turning to `Cc1ccc(-c2nc(-c3ccccn3)no2)cc1[N+](=O)[O-]`, the figures for the activity in assay [1] and in assay [2] were 60.7% and 55%, respectively.
Turning to `CCN(CC)CCN1C(=O)/C(=C\c2ccc(Cl)c([N+](=O)[O-])c2)SC1=Nc1ccc(OC)cc1`, the activity came to 82.2% in assay [1] and 97.3% in assay [2].
The corresponding values for `COc1ccc2nc(Nc3ccccc3OC)sc2c1` are 68.3% and 59.2%.
The corresponding values for `O=C(OCc1cccc(C(F)(F)F)c1)c1cc(S(=O)(=O)N2CCOCC2)ccc1F` are 36.8% and 21%.
Take `COc1ccc(C(=O)NCc2cn3cccc(C)c3n2)cc1OC`: the activity in assay [1] was 4.08%; in assay [2], 3.77%.
The matching figures for `COc1ccc2sc(NC(=O)c3ccco3)nc2c1`: 68.9% and 74.8%.
The matching figures for `Cc1ccc(C(=O)/C=C/Nc2ccccn2)cc1`: 86.9% and 79.8%.
Regarding `CNC[C@H](CC1CCCCC1)NC[C@H](Cc1ccccc1)NCCC12CC3CC(CC(C3)C1)C2`, the activity in assay [1] came to 98.5%; in assay [2] it was 99.4%.
Regarding `Nc1nc2ccccc2n1C(=O)c1ccc(F)cc1`, the activity in assay [1] was determined as 91.5%; in assay [2], 91%.
Take `C=C1CC2(CC(c3ccccc3)OC(c3ccccc3)C2)OC1=O` (stereo not given): the activity in assay [1] was 47%; in assay [2] it was 73.1%.
The matching figures for `CCCCN(C)C(=O)c1cc2cc3ccc(OC)cc3nc2s1`: 69.9% and 70.3%.
As for `O=C(COc1ccc(Cl)cc1Cl)Nc1ccccc1F`, the activity in assay [1] stood at 54.9%; in assay [2], 40.5%.
For the molecule `CCOc1ccc(-c2c(C#N)c(N)nc3c2c(=O)n(C)c(=O)n3C)cc1OC`, the activity was -4.4% in assay [1] and -21.2% in assay [2].
The corresponding values for `COc1ccc2cc3cc(C(=O)NC4CC4)sc3nc2c1` are 80% and 81.4%.
In the case of `COc1ccc(C(=O)Nc2ccc3ncccc3c2)cc1`, the activity came to 87.7% in assay [1] and 85.3% in assay [2].
The matching figures for `Clc1ccc(-n2ncc3c(N4CCCC4)ncnc32)cc1`: 66.2% and 53.2%.
The corresponding values for `COCC(C)n1c(C)cc(C(=O)COC(=O)c2n[nH]c3ccccc23)c1C` (stereo not given) are 58.5% and 51.9%.
On to `CCOc1ccc2nc(NC(=O)c3cccc(N4C(=O)CCC4=O)c3)sc2c1`, for which the activity in assay [1] is 65.7%; in assay [2], 81.5%.
On to `Cc1nc(-c2ccc(NC(=O)CC(C)C)cc2)cs1`, for which the activity in assay [1] worked out at 51.7%; in assay [2], 55.5%.
The corresponding values for `CCOc1ccc(OCC(=O)N(CCC2=CCCCC2)c2c(N)n(Cc3ccccc3)c(=O)[nH]c2=O)cc1` are 48.6% and 1.7%.
The matching figures for `CCn1c(=O)c([N+](=O)[O-])c(Cl)c2ccccc21`: 83.6% and 70.1%.
For `Cc1ccc(C(=O)N/C(=C\c2ccc(-c3ccccc3[N+](=O)[O-])o2)C(=O)NCCN(C)C)cc1`, the activity in assay [1] is 42%; in assay [2] it was 99.7%.
On to `C#CCSc1nnc(CSc2nc3ccccc3s2)n1-c1ccccc1`, for which the activity turned out to be 95.3% in assay [1] and 94.8% in assay [2].
The corresponding values for `CN(C)c1cccc(C(=O)N/N=C/c2ccsc2)c1` are 65% and 40.4%.
For the molecule `CC(C)(C)c1ccc(-c2noc(CCC(=O)Nc3cccnc3)n2)cc1`, the values for the activity in assay [1] and in assay [2] were 48.3% and 50.9%, respectively.
Regarding `Cc1scc(C(=O)N/N=C/c2ccsc2)c1C`, the activity is 58.1% in assay [1] and 63.5% in assay [2].
The corresponding values for `Cn1c(=S)[nH]c2sc3c(c2c1=O)CCC(C(C)(C)C)C3` (stereo not given) are 86.4% and 78%.
The corresponding values for `COc1cc2c(cc1OC)C(c1cc(Br)ccc1F)N(C(=O)CCl)CC2` (stereo not given) are 98.6% and 98.7%.
The matching figures for `COc1cccc(N2C(N)=NC(N)=NC2(C)C)c1`: 79.7% and 85%.
Consider `CN(C)CCCN(C(=O)c1ccc(S(=O)(=O)N(C)C2CCCCC2)cc1)c1nc2ccc(Br)cc2s1`, for which the activity in assay [1] worked out at 46.2%; in assay [2] it was 45%.
Regarding `C=CCNc1nc(NCc2ccc(NC(C)=O)cc2)c2sc(-c3ccccc3)cc2n1`, the activity in assay [1] amounted to 46.1%; in assay [2], 43.1%.
The corresponding values for `CC(=O)Nc1cccc(-c2csc(Nc3ccc(C)cn3)n2)c1` are 49.5% and 30.4%.
